Compound activity from PubChem BioAssay.
Hits are enriched below; roughly 4.2% of the tested compounds scored in any of these assays.
FBA Mtb inh: inhibitors of M. tuberculosis fructose-bisphosphate aldolase; P9WQA3; purified M. tuberculosis FBA, fluorescence read-out; inhibition, % at 1 µM; 360,000 compounds, 2.3% hits;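 also: 0% = vehicle and 100% = reference inhibitor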
RecA intein inh: inhibitors of M. tuberculosis RecA intein splicing | P9WHJ3 | cell-free RecA intein splicing, fluorescence | inhibition, % (no concentration beside the values) | 290,000 compounds, 0.75% hits; in the data active = inhibition above about 30%;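 also: 0% = vehicle wells and 100% = reference inhibitor control wells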
Target sequence (P9WHJ3 whole entry, looked up): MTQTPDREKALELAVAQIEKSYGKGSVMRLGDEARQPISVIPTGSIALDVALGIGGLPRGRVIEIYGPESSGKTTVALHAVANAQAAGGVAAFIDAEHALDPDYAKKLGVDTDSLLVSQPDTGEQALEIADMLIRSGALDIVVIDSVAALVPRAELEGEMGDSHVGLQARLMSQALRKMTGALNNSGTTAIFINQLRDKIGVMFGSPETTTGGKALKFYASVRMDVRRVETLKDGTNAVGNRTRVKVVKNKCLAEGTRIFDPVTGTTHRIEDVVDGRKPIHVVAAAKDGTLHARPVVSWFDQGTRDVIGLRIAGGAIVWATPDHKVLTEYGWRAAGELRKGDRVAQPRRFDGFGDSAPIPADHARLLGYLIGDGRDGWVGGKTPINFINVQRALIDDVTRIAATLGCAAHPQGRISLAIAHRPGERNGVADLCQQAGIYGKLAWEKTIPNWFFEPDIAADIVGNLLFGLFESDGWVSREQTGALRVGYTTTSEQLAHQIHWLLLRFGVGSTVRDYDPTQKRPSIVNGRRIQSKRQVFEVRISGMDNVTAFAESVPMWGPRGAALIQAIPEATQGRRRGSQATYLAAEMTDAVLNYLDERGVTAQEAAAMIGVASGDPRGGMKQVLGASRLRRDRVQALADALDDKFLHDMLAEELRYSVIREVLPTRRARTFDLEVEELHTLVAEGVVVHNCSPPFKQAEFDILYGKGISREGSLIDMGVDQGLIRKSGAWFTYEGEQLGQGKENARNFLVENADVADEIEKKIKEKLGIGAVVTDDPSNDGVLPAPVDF
CCHFV vOTU inh: CCHFV vOTU protease inhibition; 370,000 compounds, 0.55% hits; Pep-AMC fluorescence; inhibition, % at 11.5 µM; AID 651958; in the data active = inhibition above about 30%; also: 0% = vehicle wells with enzyme and 100% = no enzyme wells
GDH-TPI counter-1: counter-screen for M. tuberculosis FBA inhibitors: GDH-TPI coupled enzymes; GDH-TPI coupled enzyme counterscreen, NADH absorbance; inhibition, % at 4.8 µM; 360,000 compounds, 1.2% hits; AID 588335; in the data active = inhibition above about 30%;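 also: 0% = DMSO wells and 100% = wells lacking the enzyme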
Mtb FBA inh conf: confirmation of M. tuberculosis fructose-bisphosphate aldolase inhibitors | shares compounds with FBA Mtb inh | 5,600 compounds, 78% hits | AID 651616 | purified M. tuberculosis FBA, fluorescence read-out | inhibition, % at 1 µM;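 also: 0% = vehicle wells and 100% = reference inhibitor wells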
GDH-TPI counter-2: counter-screen for M. tuberculosis FBA inhibitors: GDH-TPI coupled enzyme inhibition; AID 652141; 5,600 compounds, 81% hits; shares compounds with FBA Mtb inh; GDH-TPI coupled enzyme counterscreen, fluorescence; inhibition, % at 1 µM; in the data active = inhibition above about 10%
Active calls of the source: *; x = not tested or not shown; + = active, no number. Rule as the data show it, unless noted: active = inhibition above about 27%; inactive = the rest.

SMILES	FBA Mtb inh	RecA intein inh	CCHFV vOTU inh	GDH-TPI counter-1	Mtb FBA inh conf	GDH-TPI counter-2
c1ccc(Nc2ccc3ccccc3c2)cc1	33*	x	-4	1	145*	97*
NC(N)=NCCCS(=O)(=O)Nc1ccc(Nc2c3ccccc3nc3cc([N+](=O)[O-])ccc23)cc1	2	x	-15	5	x	x
Cc1nc(NCCCO)c(C#N)c2c1COC(C)(C)C2	74*	-1	-75	5	113*	86*
O=C(CNC(=O)c1ccco1)NCC(c1ccco1)N1CCCCC1 (stereo not given)	-3	x	-2	-6	x	x
O=C(COc1ncnc2scc(-c3ccc(Cl)cc3)c12)NCc1ccco1	83*	1	7	1	5	-2
CCOC(=O)/C(=N\Nc1ccccc1Cl)N1CC(C)OC(C)C1 (stereo not given)	2	-5	24	15	x	x
COc1ccc(C(=O)NCc2cnn(C)c2C)cc1OC1CCN(C(C)C)CC1	-1	-4	8	-8	x	x
COc1ccccc1[C@@H]1C(c2cccc(C)c2)=NN(c2ccc(Br)cc2)[C@H]1C(=O)N1CCOC1=O	15	x	12	9	x	x
Cc1onc(-c2ccccc2Cl)c1C(N)=O	0	-1	7	-1	x	x
CC(Oc1ccccc1)C(=O)N1CCN(c2ccc(N3CCOCC3)nn2)CC1 (stereo not given)	30*	-8	-49	-7	1	0
COCCn1c(=NC(=O)c2ccc3c(c2)OCCO3)sc2cc(S(N)(=O)=O)ccc21	109*	6	-38	45*	76*	50*
COc1cc(-c2nc(-c3ccccc3)c(-c3cccs3)[nH]2)cc(OC)c1OC	46*	-1	-21	18	1	-5
CC(C)CC(=O)NNC(=S)Nc1ccc(S(N)(=O)=O)cc1	3	-2	-9	12	x	x
CN(C)c1ccc(-c2ccnc3c2CC(C)(C(=O)NCC2CCOCC2)O3)cc1 (stereo not given)	48*	x	-35	15	114*	98*
CCNC(=O)c1cc(S(=O)(=O)N2CCSCC2)ccc1OC	-3	0	-8	12	x	x
CC(C)CNC(=S)N(CCN(C)C)Cc1cc2cc3c(cc2[nH]c1=O)OCCO3	27*	-3	-11	15	45*	39*
COc1ccc(S[C@]2(C(=O)N3CCOCC3)CC(=O)N(c3ccc(OC)cc3)[C@@H]2c2ccc(OC)cc2)cc1	x	x	12	x	x	x
COC(=O)C1CCN(C(=O)COC(=O)c2cc(-c3ccccc3)nc3ccc(OC)cc23)CC1	83*	x	x	22	58*	51*
CN(C)c1ccc(-c2ccnc3c2CC(C)(C(=O)NCc2cccc(Cl)c2)O3)cc1 (stereo not given)	62*	x	-4	18	58*	39*
CCCOC(=O)C1=C(C)NC2=C(C(=O)CC(C)(C)C2)C1c1cccnc1 (stereo not given)	36*	x	-65	7	+	+
Cc1ccc2nc(NCCO)nc(-c3ccccc3)c2c1	37*	-196	-63	0	73*	48*
Cc1cc(=O)oc2c3c(cc(OCC(=O)N[C@@H](CC(C)C)C(=O)O)c12)OC(C)(C)CC3	39*	-1	-6	11	39*	35*
O=C(c1ccccc1)N1CCN(c2ccc(N3CCOCC3)nn2)CC1	32*	-9	-45	1	28*	30*
Cc1cc(N=Cc2c(O)n(-c3ccc4c(c3)OCO4)c(=O)c3ccccc23)ccn1	38*	-17	-46	6	+	+
Cc1[nH]n(-c2ccc(Cl)cc2)c(=O)c1C(=O)c1ccccc1	1	3	17	7	x	x
SMILES	FBA Mtb inh	RecA intein inh	CCHFV vOTU inh	GDH-TPI counter-1	Mtb FBA inh conf	GDH-TPI counter-2
NC(=O)c1ccccc1NCC(=O)c1ccc(Cl)cc1	43*	-1	-14	0	159*	124*
CC(=O)NN1C(=O)c2ccccc2NC1c1ccoc1 (stereo not given)	35*	-4	-68	-3	38*	19*
COc1ccccc1N1CC(O)=C(c2nc3ccccc3c(=O)[nH]2)C1=N	38*	1	1	22	146*	111*
COc1ccc(C2C(C#N)=C(N)Oc3n[nH]c(-c4ccccn4)c32)c(OC)c1OC (stereo not given)	0	13	-10	-9	x	x
CC(=O)Nc1ccc2c(CSc3nnc(N)s3)cc(=O)oc2c1	27*	0	-7	42*	78*	67*
Cc1oc2c(CN3CCCC3)c(O)ccc2c(=O)c1-c1ccc(Br)cc1	89*	-2	-85	7	+	+
O=C(O)C1CCN(c2ccc(S(=O)(=O)N3CCC(C(=O)O)CC3)cc2[N+](=O)[O-])CC1	-3	-1	3	0	x	x
CCOc1ccc(C2C=C(c3ccc(C)cc3)Nc3ncnn32)cc1 (stereo not given)	x	-437	x	x	x	x
O=c1oc2ccccc2c2c1ccc1ccccc12	29*	x	-34	14	51*	43*
COc1ccc2c(c1OC)C(=O)N(c1ccccn1)C2	45*	1	8	1	115*	106*
CCOC(=O)/C(=N\Nc1ncnc2ccccc12)c1ccc(C)cc1	-6	-1	17	22	x	x
CCN(CC(=O)Nc1ccc2c(c1)OCCO2)S(=O)(=O)c1cccs1	39*	2	5	0	75*	71*
CSc1ccc(S(=O)(=O)NCC(=O)OCC(=O)N(C)CC(=O)Nc2ccc(F)cc2)cc1[N+](=O)[O-]	-2	x	21	9	x	x
Cc1cc(=O)oc2cc(NC(=O)C(CCCN=C(N)N)NC(=O)OCc3ccccc3)ccc12 (stereo not given)	37*	6	-16	18	38*	23*
CC1CCCC(NC(=O)CSC2CCCCC2)C1C (stereo not given)	1	0	10	1	x	x
Cc1ccc(CNC(=O)C2CCCN(S(=O)(=O)N3CC(C)CC(C)C3)C2)cc1 (stereo not given)	0	2	9	-4	x	x
Cc1ccc(S(=O)(=O)NCc2ccccc2)cc1C(=O)NCC(C)(C)N1CCOCC1	-1	-5	-7	-2	x	x
C=CCNC(=O)CSc1nc2sc3c(c2c(=O)n1CCC)CCC3	0	1	-6	3	x	x
Cc1cc(C)nc(SCC(=O)NN=Cc2ccc(C)o2)n1	-1	x	16	17	x	x
N#CCC[C@H]1CC[C@]2(CCCN(S(=O)(=O)c3ccccc3)C2)O1	x	x	-12	x	x	x
CC(=O)COc1cc(C)cc2oc(=O)c(C)c(C)c12	38*	-1	-11	15	+	+
CCOC(=O)/C(C#N)=C1/C=Nc2ccccc2N1	-7	x	1	-2	x	x
C#CCNC(=O)C[C@H]1C[C@@]2(C(=O)OC)C(=C[C@H](COCc3ccccc3)O[C@@H]2C)N(Cc2ccccc2)C1=O	x	x	-1	x	x	x
CCCn1c(-c2ccc(OC)cc2)nc2nc3ccccc3nc21	42*	-14	-20	43*	98*	79*
CC(C)=CCn1c2ccc(NC(=S)NC3CC3)cc2c(=O)n1C	31*	x	-66	-2	88*	74*
COc1ccc(C2C3=C(CCCC3=O)Nc3nc(C(F)(F)F)nn32)cc1OC (stereo not given)	1	3	2	1	x	x
COc1ccc2oc(C(=O)OCC(=O)N3CC(C)CC(C)C3)c(C)c2c1 (stereo not given)	31*	0	-14	9	57*	51*
Cc1cc(=O)oc2c(C)c(OCC(=O)N3C[C@H]4C[C@@H](C3)c3cccc(=O)n3C4)ccc12	4	-4	-4	5	x	x
Cc1c(O)c2ccccc2n(-c2ccccc2)c1=O	47*	0	3	16	77*	54*
